MEKK2 WT-MEK5 – modulators of MEK5 binding to wildtype MEKK2, primary screen, biochemical, multiplex bead flow cytometry, Alexa488-MEK5 | actives 1.1% (n = 290,000) | Mitogen-activated protein kinase kinase kinase 2 (Homo sapiens), Q9Y2U5 | Alexa488-MEK5 binding to MEKK2 WT; actives lie on both sides | binding response (% of control), % at 10 µM | AID 1531, 2009; in the data active = binding response below about 67% or above about 130%
DNA FID counter – compounds displacing fluorescent DNA intercalator, primary screen, artefact control for HCV NS3 helicase inhibitor project, biochemical, FID fluorescence; DNA fluorescent intercalator displacement; AID 1845, 2009; actives 0.17% (n = 290,000); inhibition, % at 7.9 µM; in the data active = inhibition above about 37%;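 also: 0% = vehicle and 100% = reference compound; higher means more ethidium bromide displaced from hairpin DNA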
MEKK3 PB1 HTS – modulators of MEKK3-MEK5 PB1 binding, primary screen, biochemical, wildtype MEKK3, multiplex bead flow cytometry, Alexa488-MEK5 | binding response (% of control), % at 10 µM | Mitogen-activated protein kinase kinase kinase 3 (Homo sapiens), Q99759 | bead-based flow cytometry, Alexa488-MEK5 binding to MEKK3; actives lie on both sides; 0 = blocked by unlabeled MEK5, 100 = vehicle | AID 1529, 2009 | actives 1.4% (n = 290,000);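 active = binding response more than 3 SD above or below the average of its plate-row segment, actives on both sides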;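 also: Alexa488 bead fluorescence after subtracting the streptavidin-only scavenger bead signal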
dFosB activator – activators of delta FosB homodimer, primary screen, biochemical, fluorescence polarization, TAMRA-CDK5 oligo, single point | purified delta FosB; percent of positive-control signal above neutral wells | activation, % at 25 µM | actives 0.99% (n = 340,000) | AID 493131, 2011;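 active = mean activation above about 17%, with every replicate also reaching it, limit read from the data, passing the limit was not always enough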
Target sequence (P13346 whole entry, looked up): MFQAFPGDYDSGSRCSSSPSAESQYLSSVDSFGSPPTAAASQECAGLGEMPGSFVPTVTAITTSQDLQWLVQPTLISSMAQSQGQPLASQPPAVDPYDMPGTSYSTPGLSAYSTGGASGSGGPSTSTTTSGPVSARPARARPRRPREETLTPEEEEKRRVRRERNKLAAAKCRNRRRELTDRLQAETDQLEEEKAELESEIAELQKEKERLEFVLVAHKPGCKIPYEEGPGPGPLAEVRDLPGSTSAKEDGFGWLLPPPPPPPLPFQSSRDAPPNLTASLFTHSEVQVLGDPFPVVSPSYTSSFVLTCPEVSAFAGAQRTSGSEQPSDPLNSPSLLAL
MEKK2mut PB1 HTS – MEK5 binding signal on mutant MEKK2 PB1, primary screen, biochemical, multiplex bead flow cytometry, Alexa488-MEK5. Alexa488-MEK5 binding to MEKK2 mutant. percent response, % at 10 µM. actives 0.35% (n = 290,000); in the data active = percent response above about 24%, passing the limit was not always enough
MEKK2wt confirm – modulators of MEK5 binding to wildtype MEKK2, confirmation, biochemical, single concentration, multiplex bead flow cytometry. shares compounds with MEKK3 PB1 HTS. Alexa488-MEK5 binding to MEKK2 WT; actives lie on both sides. binding response (% of control), % at 10 µM. actives 2.4% (n = 5,900). AID 1892, 2009; in the data active = binding response below about 16% or above about 210%; inactive = in between
MEKK2mut-MEK5 – mutant MEKK2 PB1-MEK5 binding signal retest – biochemical, single concentration, multiplex bead flow cytometry, confirmation | percent response, % at 10 µM | shares compounds with MEKK3 PB1 HTS | actives 2% (n = 5,900) | Alexa488-MEK5 binding to MEKK2 mutant; in the data active = percent response mostly above about 71%, no sharp cut-off; inactive = mostly below about 38%;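 also: higher means compound restores mutant binding toward wildtype level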
MEKK3-MEK5 inh – MEKK3 wild-type PB1 binding to MEK5, inhibitors, confirmation, biochemical, bead multiplex flow cytometry, single concentration, wildtype | binding response (% of control), % at 10 µM | AID 1894, 2009 | shares compounds with MEKK3 PB1 HTS | Alexa488-MEK5 binding to MEKK3; active compounds read low | actives 1.8% (n = 5,900);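 active = binding response below 72% of control, or above a set upper limit, though filed actives all read lower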;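 also: 100% = DMSO only wells and 0% = binding blocked by excess unlabeled MEK5; lower values mean stronger disruption of MEK5 binding to MEKK3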
An asterisk follows results filed as active; [ ] = dose if it differs, or a comment. Hits are enriched below; roughly 2.9% of the tested compounds scored in any of these assays.

What do the screens show for `Cc1ccc2c(c1)nc(-n1nc(C)cc1C)c1nnnn12`?
MEKK2 WT-MEK5: 87.0; DNA FID counter: -12.8; MEKK3 PB1 HTS: 94.0; dFosB activator: -11.8; MEKK2mut PB1 HTS: -14.0

What do the screens show for `COCCCNC(=O)C1=CCN(S(=O)(=O)c2ccc(OC)cc2)CC1`?
MEKK2 WT-MEK5: 100.0; DNA FID counter: -13.2; MEKK3 PB1 HTS: 101.0; dFosB activator: 2.4; MEKK2mut PB1 HTS: 0.0

How did Cc1ccsc1/C=N/N1CCN(C2c3ccccc3-c3ccccc32)CC1 do in these assays?
MEKK2 WT-MEK5: 91.0; DNA FID counter: 2.1; MEKK3 PB1 HTS: 82.0*[inhibitor]; dFosB activator: 0.3; MEKK2mut PB1 HTS: -8.0; MEKK2wt confirm: 104.0; MEKK2mut-MEK5: -3.0; MEKK3-MEK5 inh: 102.0

How did CCOC(=O)CCC(NC(=O)CCCC(=O)NC(CCC(=O)OCC)C(=O)OCC)C(=O)OCC (configuration not stated) do in these assays?
MEKK2 WT-MEK5: 108.0; DNA FID counter: -9.4; MEKK3 PB1 HTS: 129.0*; dFosB activator: -5.4; MEKK2mut PB1 HTS: 1.0; MEKK2wt confirm: 104.0; MEKK2mut-MEK5: -1.0; MEKK3-MEK5 inh: 108.0

Results for CCOC(=O)c1c(NC(=O)CSc2ncccn2)sc2c1CCN(Cc1ccccc1)C2 ?
MEKK2 WT-MEK5: 97.0; DNA FID counter: 11.7; MEKK3 PB1 HTS: 97.0; dFosB activator: -8.0; MEKK2mut PB1 HTS: -2.0

How did CCCN(CC1CC1)c1nc(C)nc(Nc2c(Cl)cc(Cl)cc2Cl)c1Cl do in these assays?
MEKK2 WT-MEK5: 118.0; MEKK3 PB1 HTS: 103.0; dFosB activator: 2.2; MEKK2mut PB1 HTS: 3.0

Results for C#CCOCCOCCOCCNc1nc(N2CCN(C(=O)[C@H]([C@@H](C)CC)n3cc([C@@H](N)CC(C)C)nn3)CC2)nc(N2CCN(C(=O)[C@H](CCCCN)n3cc([C@@H](N)CC(C)C)nn3)CC2)n1 ?
MEKK2 WT-MEK5: 151.0*; DNA FID counter: 37.5*; MEKK3 PB1 HTS: 105.0; dFosB activator: 6.8; MEKK2mut PB1 HTS: 23.0; MEKK2wt confirm: 150.0; MEKK2mut-MEK5: 25.0; MEKK3-MEK5 inh: 107.0

How did CC(C)n1cc(CN2CCC(C(=O)Nc3cccc(-c4cccc(Cl)c4)c3)CC2)cn1 do in these assays?
MEKK2 WT-MEK5: 183.0*; DNA FID counter: 24.4; MEKK3 PB1 HTS: 107.0; dFosB activator: -23.4; MEKK2mut PB1 HTS: 34.0*; MEKK2wt confirm: 203.0; MEKK2mut-MEK5: 73.0*; MEKK3-MEK5 inh: 117.0

Results for CCN(C(=O)CN1CCCCC1)C1(C)C(=O)c2ccccc2C1=O ?
MEKK2 WT-MEK5: 109.0; DNA FID counter: -1.2; MEKK3 PB1 HTS: 140.0*; dFosB activator: -2.9; MEKK2mut PB1 HTS: 1.0; MEKK2wt confirm: 101.0; MEKK2mut-MEK5: 1.0; MEKK3-MEK5 inh: 100.0

Results for Cc1ccc(S(=O)(=O)N2c3ccccc3CC2C)cc1 (configuration not stated) ?
MEKK2 WT-MEK5: 98.0; DNA FID counter: -7.4; MEKK3 PB1 HTS: 100.0; dFosB activator: -0.1; MEKK2mut PB1 HTS: -5.0

Results for Cc1cc(Cl)ccc1N(CC(=O)NCc1ccccc1)S(C)(=O)=O ?
MEKK2 WT-MEK5: 103.0; DNA FID counter: -19.5; MEKK3 PB1 HTS: 104.0; dFosB activator: 0.3; MEKK2mut PB1 HTS: 15.0

What do the screens show for `CCOC(=O)Cc1csc(NC(=S)NC(=O)c2ccc(Cl)cc2)n1`?
MEKK2 WT-MEK5: 100.0; DNA FID counter: 3.4; MEKK3 PB1 HTS: 102.0; dFosB activator: -1.8; MEKK2mut PB1 HTS: 1.0

Results for COc1ccc(S(=O)(=O)NCC2CCCN(Cc3cccnc3)C2)cc1 (configuration not stated) ?
MEKK2 WT-MEK5: 56.0*[inhibitor]; DNA FID counter: -3.4; MEKK3 PB1 HTS: 89.0; dFosB activator: 0.1; MEKK2mut PB1 HTS: -4.0; MEKK2wt confirm: 99.0; MEKK2mut-MEK5: -1.0; MEKK3-MEK5 inh: 95.0

How did CN1CCN(C(=O)c2cc(-c3cccc(Cl)c3)on2)CC1 do in these assays?
DNA FID counter: -1.1; dFosB activator: -4.0

What do the screens show for `O=S(=O)(c1ccccc1)N1CCN(C(=S)Nc2ccc(F)cc2)CC1`?
MEKK2 WT-MEK5: 103.0; DNA FID counter: -2.1; MEKK3 PB1 HTS: 134.0*; dFosB activator: -10.0; MEKK2mut PB1 HTS: 0.0; MEKK2wt confirm: 100.0; MEKK2mut-MEK5: 5.0; MEKK3-MEK5 inh: 99.0

How did Cc1cc2cc(CNS(=O)(=O)c3ccc4ccccc4c3)ccc2n1C do in these assays?
MEKK2 WT-MEK5: 96.0; DNA FID counter: -22.6; MEKK3 PB1 HTS: 100.0; dFosB activator: 12.0; MEKK2mut PB1 HTS: 2.0

Results for O=C(NC1CCCCCC1)c1ccc2nc3cc(Cl)ccc3c(=O)n2c1 ?
MEKK2 WT-MEK5: 92.0; DNA FID counter: -6.4; MEKK3 PB1 HTS: 90.0; dFosB activator: -6.8; MEKK2mut PB1 HTS: -8.0

What do the screens show for `CC(c1nnc(SCC(=O)Nc2cccnc2Cl)n1-c1ccccc1)N(C)C` (configuration not stated)?
MEKK2 WT-MEK5: 105.0; DNA FID counter: -2.9; MEKK3 PB1 HTS: 108.0; dFosB activator: 0.3; MEKK2mut PB1 HTS: 2.0

Results for O=S(=O)(NCCC1CC1(Cl)Cl)c1ccc(Cl)cc1 (configuration not stated) ?
MEKK2 WT-MEK5: 103.0; DNA FID counter: 1.0; MEKK3 PB1 HTS: 106.0; dFosB activator: -3.3; MEKK2mut PB1 HTS: 7.0

What do the screens show for `Cc1ccc(CNC(=O)CN(C2CCCCC2)S(C)(=O)=O)cc1`?
MEKK2 WT-MEK5: 55.0*[inhibitor]; DNA FID counter: -4.2; MEKK3 PB1 HTS: 67.0*[inhibitor]; dFosB activator: 0.1; MEKK2mut PB1 HTS: 5.0; MEKK2wt confirm: 102.0; MEKK2mut-MEK5: -3.0; MEKK3-MEK5 inh: 102.0

How did C/C=C(\C)C(=O)NCCN1C2=NC[C@H](C(C)C)N2C[C@H]1Cc1ccc(O)cc1 do in these assays?
MEKK2 WT-MEK5: 94.0; DNA FID counter: 9.9; MEKK3 PB1 HTS: 104.0; dFosB activator: -3.2; MEKK2mut PB1 HTS: 7.0

How did CC(=O)c1ccc(NS(=O)(=O)c2ccc3ccccc3c2)cc1 do in these assays?
MEKK2 WT-MEK5: 95.0; DNA FID counter: -12.5; MEKK3 PB1 HTS: 73.0*[inhibitor]; dFosB activator: 0.8; MEKK2mut PB1 HTS: -1.0; MEKK2wt confirm: 106.0; MEKK2mut-MEK5: 2.0; MEKK3-MEK5 inh: 99.0

How did CN(C)CCCN(C(=O)COc1ccc(Cl)cc1)c1nc2c(F)cccc2s1 do in these assays?
MEKK2 WT-MEK5: 162.0*; DNA FID counter: 3.8; MEKK3 PB1 HTS: 103.0; dFosB activator: 0.9; MEKK2mut PB1 HTS: 33.0; MEKK2wt confirm: 161.0; MEKK2mut-MEK5: 40.0; MEKK3-MEK5 inh: 112.0

What do the screens show for `N=C1c2ccccc2CN1c1ccc(N2CCOCC2)c(S(=O)(=O)Nc2ccc(Cl)cc2)c1`?
MEKK2 WT-MEK5: 110.0; DNA FID counter: 14.1; MEKK3 PB1 HTS: 101.0; MEKK2mut PB1 HTS: 4.0

High-throughput results as filed in PubChem BioAssay.
